Assay [1] concerns the target 3',5'-cyclic-AMP phosphodiesterase 4B (Homo sapiens) (UniProt Q07343). Nature of the assay: qHTS Assay for Inhibitors of PDE-IV (AID 607; active = well fitted activation curve with a large enough effect in the main read-out, with a control signal flat, not every such curve was filed as active; note: potency is the fitted concentration of half-maximal effect). In short, it runs like this:
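ACTOne HEK293 cells carry a modified cAMP-gated CNG channel and express endogenous PDE4; plated 1000 cells/well, compounds up to 22.9 uM final. Membrane-potential dye fluorescence (ex 535/em 590) was read; parental cells received 10 uM forskolin + 100 uM RO 20-1724.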
On the technique in general: qHTS replaces the single test concentration by a dilution series.

The target of assay [2] is Guanine nucleotide-binding protein G(i) subunit alpha-1 (Homo sapiens) (UniProt P63096). Nature of the assay: qHTS Assay for Inhibitors of RGS12 GoLoco Motif Activity (Green Fluorophore) (AID 879).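 Note: 0% = labeled peptide with Gαi1 and full inhibition = labeled peptide alone without protein; negative values mean loss of peptide binding seen as reduced polarization.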 The method in brief: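 Fluorescence polarization assay: 50 nM Gαi1 with 10 nM FITC-labeled RGS12 GoLoco peptide in 10 mM Tris pH 7.5, 150 mM NaCl, 0.1 mM GDP, 0.05% NP40, 10 min at room temperature with compound.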

Assay [3] in a line: Cellular Toxicity (caspase-3) HepG2 (AID 654).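 Note: cells exposed to compound for 16 hours before reading; 0% = DMSO alone and 100% = caspase signal from 100 µM tamoxifen.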 The method in brief:
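HepG2 cells (1500/well) in complete medium were treated with compounds for 16 hr at 37 °C. Caspase-3/7 activity was then read as luminescence from peptide-aminoluciferin cleavage. AC50 came from Hill fits, normalized to DMSO and 100 uM tamoxifen.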

The nature of assay [4]: Cellular Toxicity (caspase-3) Jurkat (AID 655).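 Note: cells exposed to compound for 16 h at 37 °C before reading.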 In short, it runs like this: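 Luminescent Caspase-Glo 3/7 read-out (20 min, room temperature) after 16 h compound treatment at 37 C of 5000 Jurkat cells per well. AC50 derived by Hill-equation fitting, scaled between DMSO basal and 100 uM tamoxifen stimulation.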
Assay [5] in a line: Cellular Toxicity (caspase-3) HUV-EC-C (AID 656).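 Note: 0% = DMSO basal and 100% = 100 µM tamoxifen.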 In short, it runs like this:
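Luminescent Caspase-Glo 3/7 readout after 16 h, 37 °C compound exposure of HUV-EC-C endothelial cells, 1000 per well, complete medium. AC50 derived by Hill fitting, with DMSO as baseline and 100 uM tamoxifen as full activation.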

Assay [6] is described as follows: Cellular Toxicity (caspase-3) SHSY5Y (AID 657). In short, it runs like this: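 Luminescent Caspase-Glo 3/7 read-out, 1 hr room temperature, follows 16 hours of compound treatment of SH-SY5Y cells at 37 °C. Normalization: DMSO basal, 10 uM staurosporine as 100%; AC50 values from Hill-equation concentration-response fits.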
A short description of assay [7]: Cellular Toxicity (caspase-3) BJ (AID 658).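 Note: 0% = DMSO basal and 100% = 10 µM staurosporine.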 The method in brief:
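Readout: Caspase-Glo 3/7 luminescence increase in BJ cells after 16 hr treatment at 37 °C. Staurosporine and tamoxifen served as positive controls; AC50 values came from Hill modelling of data normalized to DMSO and 10 uM staurosporine.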

The nature of assay [8]: Cellular Toxicity (caspase-3) MRC-5 (AID 659).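 Note: 0% = DMSO basal and 100% = 10 µM staurosporine.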 The following applies: Potency: caspase-3 activation. The method in brief: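 Concentration-dependent caspase 3/7 activation is measured in human normal lung fibroblasts (MRC-5) following 16-hour treatment. AC50 values come from standard Hill-equation modeling of luminescence normalized to DMSO and 10 uM staurosporine.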
Assay [9] can be described thus: Cellular Toxicity (caspase-3) Mesangial (AID 660).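 Note: cells exposed to compound for 16 h before the caspase read.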 In short, it runs like this: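 Human renal glomerular mesangial cells (1000/well) were treated with compounds for 16 h at 37 °C in complete medium, then caspase 3/7 activity was read by Caspase-Glo luminescence. Data were normalized to DMSO and 100 uM tamoxifen; AC50 from Hill fits.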
Assay [10] can be described thus: Cellular Toxicity (caspase-3) SK-N-SH (AID 661).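 Note: 0% = DMSO basal and 100% = 10 µM staurosporine.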 Particulars: SK-N-SH caspase-3 activation, qHTS; caspase-3 activation: at 91.7 µM (top of the series), DMSO as zero, staurosporine as full. The method in brief:
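SK-N-SH human neuroblastoma cells (1500/well) were treated with compounds for 16 hr at 37 °C in complete medium; caspase 3/7 activity was read by Caspase-Glo luminescence. AC50 came from Hill fits of data normalized to DMSO and 10 uM staurosporine.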

The nature of assay [11]: Cellular Toxicity (caspase-3) H-4-II-E (AID 663).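 Note: cells exposed to compound for 16 hr before readout; 0% = DMSO basal and 100% = 100 µM tamoxifen.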 The method in brief: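 Apoptosis induction is scored as increased luminescence from caspase 3/7 substrate cleavage in rat hepatoma H-4-II-E cells exposed to compound for 16 hr. Activity is scaled between DMSO and 100 uM tamoxifen.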
Assay [12] in a line: Cellular Toxicity (caspase-3) N2a (AID 665).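 Note: compound exposure lasted 16 h at 37 °C before readout.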 The method in brief:
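Mouse N2a neuroblastoma cells (1500/well) were treated with compounds for 16 h at 37 °C, then caspase-3/7 activity was read by Caspase-Glo luminescence after 1 h at room temperature. Data were normalized to DMSO and 10 uM staurosporine; AC50 from Hill fits.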

The nature of assay [13]: Cellular Toxicity (caspase-3) NIH 3T3 (AID 666).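 Note: caspase signal read after 16 h compound exposure; 0% = DMSO basal and 100% = 100 µM tamoxifen stimulation.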 The method in brief: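 Mouse NIH 3T3 fibroblasts (1000 cells/well) were treated with compound for 16 hr at 37°C in complete medium; caspase-3/7 activity was read by Caspase-Glo luminescence. Normalized to DMSO and 100 uM tamoxifen; AC50 from Hill fits.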
A short description of assay [14]: Cellular Toxicity (caspase-3) Renal Proximal Tubule (AID 667).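 Note: cells exposed to compound for 16 hours at 37 °C before detection; 0% = DMSO basal and 100% = 10 µM staurosporine.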 The method in brief:
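Caspase 3/7 activation measured by luminescent aminoluciferin release in primary rat proximal tubule cells after 16 hr compound exposure at 37 °C. AC50 from Hill-fitted concentration-response, scaled between DMSO and 10 uM staurosporine.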

The target of assay [15] is Cytochrome P450 2C9 (Homo sapiens) (UniProt P11712). Nature of the assay: qHTS Assay for Inhibitors and Substrates of Cytochrome P450 2C9 (AID 883). Note: % is set by controls: 0 for no effect and ±100 for the full control effect; nearly all actives have a fitted effect of over 60% in size. The method in brief: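 Turnover of Luciferin-H (100uM, KM) by 10nM human CYP2C9 was measured over 60 min at 37C with NADPH regeneration; inhibitors and some substrates reduce luminescence. Data normalized to sulphaphenazole 57uM.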

Assay [16] has as its target Cytochrome P450 2D6 (Homo sapiens) (UniProt P10635). Description: qHTS Assay for Inhibitors and Substrates of Cytochrome P450 2D6 (AID 891). Note: nearly all actives have a fitted effect of over 60% in size. Note: potency is the fitted concentration of half-maximal effect. In short, it runs like this:
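Human CYP2D6 (5 nM) with 30 uM Luciferin-ME EGE (at Km) in 100 mM KPO4, compound preincubated 10 min, then NADPH regeneration system for 60 min at room temperature. Luciferin read by luminescence; normalized to 1.43 uM quinidine.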

Assay [17] in a line: qHTS Assay for Identification of Small Molecule Antagonists for NFkB Signaling Pathway (AID 895; active = well fitted inhibition curve with a large enough effect in the signal ratio, with a control signal flat, not every such curve was filed as active; the % refers to the signal ratio; note: % is set by controls: 0 for no effect and ±100 for the full control effect). In short, it runs like this:
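Beta-lactamase reporter read-out (460 and 530 nm emission ratio, 405 nm excitation, 2 hrs substrate loading RT) after 5 hr stimulation with 10 pM TNF alpha in compound-treated NFkB-bla ME-180 cells in low-serum medium.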

Assay [18] deals with Cytochrome P450 2C19 (Homo sapiens) (UniProt P33261). Description: qHTS Assay for Inhibitors and Substrates of Cytochrome P450 2C19 (AID 899). Note: % is set by controls: 0 for no effect and ±100 for the full control effect; nearly all actives have a fitted effect of over 60% in size. The method in brief:
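Reactions contain 5nM enzyme, 10uM Luciferin-H EGE (KM) and 50mM KPO4; compound preincubates 10 min at 37C, NADPH regeneration starts turnover for 60 min. Luminescence after detection reagent gives activity.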

Assay [19] is described as follows: qHTS Assay for Identification of Small Molecule Agonists for Hypoxia Response Element Signaling Pathway (AID 914; active = well fitted activation curve with a large enough effect in the signal ratio, with a control signal flat, not every such curve was filed as active; the % refers to the signal ratio; note: % of control where 0% means no effect). Particulars: ME-180 (cervical carcinoma) HRE-bla reporter, beta-lactamase ratio, CoCl2, 17 h; stronger effect = higher value. The method in brief:
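AC50 values come from titration-series %Activity, taken as the 460/530nm ratio of CCF4 fluorescence (excitation 405nm). CellSensor HRE-bla ME-180 cells were treated 17 hours at 37 C with compound plus an EC50 level of CoCl2.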

Assay [20] in a line: Confirmation and Secondary Assay for Modulators of Hemoglobin Beta Chain Splicing at IVS2 654 locus (AID 910).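 Note: HeLa cells stably carrying EGFP split by mutant beta-globin IVS2-654 intron; per-well total GFP intensity by laser scanning cytometry after 2-day treatment; % of control where 0% means no effect.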 In short, it runs like this:
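Readout: per-well total peak green fluorescence (488 nm ex, 500–520 nm em) from objects 5–250 µm, reflecting correct splicing of an EGFP-654 reporter. Compounds were applied for 2 days at 37 °C to overnight-plated HeLa EGFP-654 cells; controls were DMSO and 500 nM IVS2-654 PNA.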

Values joined by “and” are separate entries in the source; they are usually repeats but may differ in a detail not shown here. Equal entries are not always repeated. A number with no mark means an inactive call. Results filed as inconclusive are left out. Active and inactive are the calls of the source. Unless noted, calls come from the whole dose curve; as a rule, active = well fitted curve in the direction sought with a large enough effect; inconclusive = small, poorly fitted or top-dose-only effect, or another doubt; inactive = no such curve, though single readings can be large; an effect the other way counts as inactive or inconclusive.

3',5'-cyclic-AMP phosphodiesterase 4B (Homo sapiens), sequence (Q07343 whole entry, looked up): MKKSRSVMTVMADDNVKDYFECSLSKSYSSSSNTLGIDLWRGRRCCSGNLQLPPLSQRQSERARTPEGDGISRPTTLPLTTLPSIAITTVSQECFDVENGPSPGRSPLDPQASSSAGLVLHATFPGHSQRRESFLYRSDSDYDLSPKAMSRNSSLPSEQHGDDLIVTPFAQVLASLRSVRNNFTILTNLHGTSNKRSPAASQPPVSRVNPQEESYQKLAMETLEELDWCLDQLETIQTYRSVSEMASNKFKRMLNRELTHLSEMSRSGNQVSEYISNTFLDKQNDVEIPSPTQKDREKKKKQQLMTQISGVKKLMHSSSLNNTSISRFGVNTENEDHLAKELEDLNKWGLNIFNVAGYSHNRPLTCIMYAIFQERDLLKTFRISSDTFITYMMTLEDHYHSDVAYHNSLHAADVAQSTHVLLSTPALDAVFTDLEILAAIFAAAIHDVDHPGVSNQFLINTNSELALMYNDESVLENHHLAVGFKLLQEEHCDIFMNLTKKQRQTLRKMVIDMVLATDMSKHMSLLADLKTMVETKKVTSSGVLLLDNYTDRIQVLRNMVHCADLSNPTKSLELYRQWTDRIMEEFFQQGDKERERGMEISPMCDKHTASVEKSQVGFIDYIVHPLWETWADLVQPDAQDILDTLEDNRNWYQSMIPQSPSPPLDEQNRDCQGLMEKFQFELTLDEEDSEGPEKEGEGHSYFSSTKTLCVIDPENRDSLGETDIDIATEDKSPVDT
Cytochrome P450 2D6 (Homo sapiens), sequence (P10635 whole entry, looked up): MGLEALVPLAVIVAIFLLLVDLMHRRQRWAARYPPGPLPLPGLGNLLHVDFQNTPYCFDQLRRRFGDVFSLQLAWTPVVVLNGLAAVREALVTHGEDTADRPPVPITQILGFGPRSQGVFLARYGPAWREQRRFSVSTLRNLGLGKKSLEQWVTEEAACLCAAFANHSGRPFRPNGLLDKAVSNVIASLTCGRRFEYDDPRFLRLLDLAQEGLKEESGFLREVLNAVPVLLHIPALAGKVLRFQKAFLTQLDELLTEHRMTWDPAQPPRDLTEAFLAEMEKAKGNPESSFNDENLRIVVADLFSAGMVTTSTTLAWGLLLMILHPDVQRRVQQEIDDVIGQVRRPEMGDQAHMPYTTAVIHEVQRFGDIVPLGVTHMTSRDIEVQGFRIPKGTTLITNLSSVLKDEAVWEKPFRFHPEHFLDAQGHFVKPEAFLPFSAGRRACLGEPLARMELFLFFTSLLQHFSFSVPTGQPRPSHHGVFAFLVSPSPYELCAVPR
Guanine nucleotide-binding protein G(i) subunit alpha-1 (Homo sapiens), sequence (P63096 whole entry, looked up): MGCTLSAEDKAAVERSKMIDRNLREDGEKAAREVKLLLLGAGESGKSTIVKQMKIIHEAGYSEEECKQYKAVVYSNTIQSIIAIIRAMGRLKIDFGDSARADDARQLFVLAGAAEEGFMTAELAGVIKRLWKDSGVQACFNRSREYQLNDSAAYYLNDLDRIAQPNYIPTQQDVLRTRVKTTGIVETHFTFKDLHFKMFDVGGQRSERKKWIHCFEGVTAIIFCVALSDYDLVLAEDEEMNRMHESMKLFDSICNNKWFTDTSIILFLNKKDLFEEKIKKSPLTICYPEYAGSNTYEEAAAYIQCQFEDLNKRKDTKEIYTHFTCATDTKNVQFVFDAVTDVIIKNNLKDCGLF
Cytochrome P450 2C9 (Homo sapiens), sequence (P11712 whole entry, looked up): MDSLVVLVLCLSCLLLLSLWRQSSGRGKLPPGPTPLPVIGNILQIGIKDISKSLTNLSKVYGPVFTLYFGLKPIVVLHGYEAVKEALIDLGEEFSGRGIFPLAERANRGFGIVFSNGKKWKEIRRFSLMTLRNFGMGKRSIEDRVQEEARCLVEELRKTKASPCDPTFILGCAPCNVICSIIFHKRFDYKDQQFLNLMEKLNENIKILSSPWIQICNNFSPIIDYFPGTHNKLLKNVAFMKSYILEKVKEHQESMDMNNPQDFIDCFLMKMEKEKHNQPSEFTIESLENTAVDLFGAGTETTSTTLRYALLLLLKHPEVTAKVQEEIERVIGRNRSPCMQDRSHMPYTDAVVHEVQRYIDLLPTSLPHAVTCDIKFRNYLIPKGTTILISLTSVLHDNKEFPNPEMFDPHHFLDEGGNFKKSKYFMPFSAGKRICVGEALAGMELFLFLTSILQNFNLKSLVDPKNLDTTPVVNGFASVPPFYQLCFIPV
Cytochrome P450 2C19 (Homo sapiens), sequence (P33261 whole entry, looked up): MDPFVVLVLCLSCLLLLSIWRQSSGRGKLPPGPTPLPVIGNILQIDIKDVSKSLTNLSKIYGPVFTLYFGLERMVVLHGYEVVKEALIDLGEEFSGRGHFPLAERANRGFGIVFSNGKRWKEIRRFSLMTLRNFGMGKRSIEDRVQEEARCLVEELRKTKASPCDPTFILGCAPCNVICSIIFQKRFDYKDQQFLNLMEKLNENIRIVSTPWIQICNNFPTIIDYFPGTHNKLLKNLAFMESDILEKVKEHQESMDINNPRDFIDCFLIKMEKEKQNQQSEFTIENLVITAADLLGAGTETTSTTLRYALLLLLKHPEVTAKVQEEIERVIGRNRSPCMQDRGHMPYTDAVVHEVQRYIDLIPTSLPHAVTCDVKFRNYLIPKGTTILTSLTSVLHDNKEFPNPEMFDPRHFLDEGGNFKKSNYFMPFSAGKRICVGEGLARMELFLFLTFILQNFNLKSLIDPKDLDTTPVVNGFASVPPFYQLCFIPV

With `O=C(O)CN(CCN(CC(=O)O)CC(=O)O)CCN(CC(=O)O)CC(=O)O`, the Potency entry in assay [1] and in assay [2] was “inactive” each time.
In the case of `NCCCNCCSP(=O)(O)O`, the Potency entry in assay [1] and in [2] was “inactive” in each case.
For `CCN(CC)CCOCCOC(=O)C1(c2ccccc2)CCCC1`, the Potency entry in assay [1] and in assay [2] was “inactive” in each case.
With `CCCCNc1ccc(C(=O)OCCN(C)C)cc1`, the Potency entry in assay [1] and in [2] was “inactive” throughout.
Regarding `CC(C)NNC(=O)c1ccncc1`, the Potency result in assay [1] and in assay [2] was “inactive” throughout.
In the case of `c1cc(CN2CCCCC2)cc(OCCCNc2nc3ccccc3s2)c1`, the Potency result in [1] and in assay [2] was “inactive” in each case.
For `CN1CCN(CC(=O)N2c3ccccc3C(=O)Nc3cccnc32)CC1`, the Potency entry in assay [1] and in [2] was “inactive” in each case.
On to `CC(C)(Oc1ccc(CCNC(=O)c2ccc(Cl)cc2)cc1)C(=O)O`, for which, in [1], the Potency entry is “inactive”.
As for `CCn1cc(C(=O)O)c(=O)c2cc3c(cc21)OCO3`, the Potency result in [1] and in [2] was “inactive” each time.
As to `CCOC(=O)c1cnc2c(cnn2CC)c1NN=C(C)C`, the Potency in [1] is 951 nM (active). Besides, the Potency result in [2] is “inactive”.
For `COCC(=O)O[C@]1(CCN(C)CCCc2nc3ccccc3[nH]2)CCc2cc(F)ccc2[C@@H]1C(C)C` the same measures were “inactive” and “inactive”.
As to `O=C(CCCN1CCC(O)(c2cccc(C(F)(F)F)c2)CC1)c1ccc(F)cc1`, the Potency entry in assay [1] and in assay [2] was “inactive” in each case.
As to `NC(=O)N1c2ccccc2C=Cc2ccccc21`, the Potency entry in assay [1], in assay [4], in assay [8], in [2], in assay [15] and in assay [16] was “inactive” each time. For the same compound, the Potency result in assay [17] and in assay [18] was “inactive” throughout. Also, the call in assay [3], in [5], in assay [6], in [7], in assay [9] and in [11] was inactive. Moreover, the compound was called inactive in [12], in assay [13] and in [14]. The caspase-3 activation in assay [10] is 0.961%. The activation in assay [19] is -7.9% and -9.09% and -6.88%.
Take `COc1ccc([C@@H]2Sc3ccccc3N(CCN(C)C)C(=O)[C@@H]2OC(C)=O)cc1`: the Potency entry in assay [1] is “inactive”.
As for `CCN(CC)CCNC(=O)c1ccc(NC(C)=O)cc1`, the Potency entry in assay [1] and in assay [2] was “inactive” in each case.
As to `CCNC(=O)N1CCN(CCCC(c2ccc(F)cc2)c2ccc(F)cc2)CC1`, the Potency entry in assay [1] and in assay [2] was “inactive” in each case.
As for `CN/C(=C\[N+](=O)[O-])NCCSCc1ccc(CN(C)C)o1`, the Potency result in assay [1] and in assay [2] was “inactive” throughout.
Regarding `CCN1CCc2nc(N)oc2CC1`, the Potency result in assay [1] and in [2] was “inactive” each time.
Turning to `CSc1ccc(C(=O)c2[nH]c(=O)[nH]c2C)cc1`, the Potency result in assay [1] and in assay [2] was “inactive” throughout.
For `COc1cc(C(=O)OCCCN2CCCN(CCCOC(=O)c3cc(OC)c(OC)c(OC)c3)CC2)cc(OC)c1OC`, the Potency entry in assay [1] and in [2] was “inactive” each time.
Take `COc1ccc(CN(CCN(C)C)c2ccccn2)cc1`: the Potency entry in assay [1], in [4], in assay [8] and in assay [2] was “inactive” in each case. In addition, the call in assay [3], in assay [5], in assay [6], in assay [7], in assay [9] and in [11] was inactive. Besides, the compound was classed as inactive in assay [12], in assay [13], in [14] and in assay [20]. In addition, in assay [10], the caspase-3 activation is -0.853%. Besides, in assay [16], the Potency was 501 nM (active) and 126 nM (active).
For the compound `O=C1NCN(c2ccccc2)C12CCN(CCCC(c1ccc(F)cc1)c1ccc(F)cc1)CC2`, the Potency entry in [1] and in [2] was “inactive” throughout. The Potency in assay [16] is 1.58 µM (active).

Values taken from PubChem BioAssay (NCATS).
